The values below come from the supplement of paper PMC10849652.

Common to all, as to assay: log2 fold change, soluble protein after heating vs DMSO (PISA); higher = thermal stabilisation; K562 lysate, 10 uM; active = over 0.2 and 3.5 SD of the protein, either way, in both replicates (recomputed)
Compound in one experiment: C#Cc1cccc(Nc2ncnc3cc(OCCOC)c(OCCOC)cc23)c1 [erlotinib]
In a few lines:
(§1)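 Soluble protein was defined as the supernatant remaining after 21,000xg for 90 min, following pooling of heated aliquots and adjustment to 0.5% NP-40 at 4°C. Before that, crude K562 extract at 1 mg/mL protein in PBS pH 7.4 with 1 mM MgCl2 was treated with 10 μM compound for 30 min and heated for 3 min across 48°C-58°C. Quantification used TMTpro 16plex LC-MS/MS with channel sums equalised, and values are log-two fold changes in thermal stability relative to solvent controls from duplicates.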

Compound in experiment [1]: C/C(=N\NC(=O)C1=CC(=CC=C1)S(=O)(=O)N2CCOCC2)/C3=C(C=CC(=C3)Cl)O
In a few lines: as §1

Compound in experiment [2]: C1=CC(=CC=C1C2=NC3=C(N2)C=C(C=C3)C(=O)N)OC4=CC=C(C=C4)Cl
The essentials:
as §1

Compound in experiment [3]: C1=CC2=C(C=CC(=C2)/C=C\3/C(=O)NC(=NCC4=CC=CS4)S3)N=C1
In a few lines: as §1

Compound in experiment [4]: C1=CC2=NC=CN=C2C=C1/C=C/3\C(=O)NC(=O)S3
In a few lines: as §1

Compound in experiment [5]: C1=CC=C(C=C1)C2=NC(=C(N2)C3=CC=NC=C3)C4=CC(=C(C=C4)Cl)O
In a few lines: as §1

Compound in experiment [6]: C1=CC=C2C(=C1)C3=NNC4=CC=CC(=C43)C2=O
In a few lines:
as §1

Compound in experiment [7]: C1CCN(C1)C(=O)NC2=CC=CC(=C2)NC3=NC=C(C(=N3)NCCC4=CN=CN4)Br
In a few lines:
as §1

Compound in experiment [8]: C1CN(CCC1(CC2=CC=C(C=C2)Cl)N)C3=NC=NC4=C3C=CN4
The essentials:
as §1

Compound in another experiment: C1COCCN1CCN2C3=CC=CC=C3N=C2NC(=O)C4=CC(=CC=C4)[N+](=O)[O-] [IRAK-1-4 Inhibitor I]
In a few lines:
as §1

About 8,800 targets were measured; listed, in parts, are those with a hit and a random draw of the rest. About 0.5% of all pairs of compound and target were hits. A number with no mark means an inactive call.

UniProt P98196, sequence (P98196 whole entry, looked up): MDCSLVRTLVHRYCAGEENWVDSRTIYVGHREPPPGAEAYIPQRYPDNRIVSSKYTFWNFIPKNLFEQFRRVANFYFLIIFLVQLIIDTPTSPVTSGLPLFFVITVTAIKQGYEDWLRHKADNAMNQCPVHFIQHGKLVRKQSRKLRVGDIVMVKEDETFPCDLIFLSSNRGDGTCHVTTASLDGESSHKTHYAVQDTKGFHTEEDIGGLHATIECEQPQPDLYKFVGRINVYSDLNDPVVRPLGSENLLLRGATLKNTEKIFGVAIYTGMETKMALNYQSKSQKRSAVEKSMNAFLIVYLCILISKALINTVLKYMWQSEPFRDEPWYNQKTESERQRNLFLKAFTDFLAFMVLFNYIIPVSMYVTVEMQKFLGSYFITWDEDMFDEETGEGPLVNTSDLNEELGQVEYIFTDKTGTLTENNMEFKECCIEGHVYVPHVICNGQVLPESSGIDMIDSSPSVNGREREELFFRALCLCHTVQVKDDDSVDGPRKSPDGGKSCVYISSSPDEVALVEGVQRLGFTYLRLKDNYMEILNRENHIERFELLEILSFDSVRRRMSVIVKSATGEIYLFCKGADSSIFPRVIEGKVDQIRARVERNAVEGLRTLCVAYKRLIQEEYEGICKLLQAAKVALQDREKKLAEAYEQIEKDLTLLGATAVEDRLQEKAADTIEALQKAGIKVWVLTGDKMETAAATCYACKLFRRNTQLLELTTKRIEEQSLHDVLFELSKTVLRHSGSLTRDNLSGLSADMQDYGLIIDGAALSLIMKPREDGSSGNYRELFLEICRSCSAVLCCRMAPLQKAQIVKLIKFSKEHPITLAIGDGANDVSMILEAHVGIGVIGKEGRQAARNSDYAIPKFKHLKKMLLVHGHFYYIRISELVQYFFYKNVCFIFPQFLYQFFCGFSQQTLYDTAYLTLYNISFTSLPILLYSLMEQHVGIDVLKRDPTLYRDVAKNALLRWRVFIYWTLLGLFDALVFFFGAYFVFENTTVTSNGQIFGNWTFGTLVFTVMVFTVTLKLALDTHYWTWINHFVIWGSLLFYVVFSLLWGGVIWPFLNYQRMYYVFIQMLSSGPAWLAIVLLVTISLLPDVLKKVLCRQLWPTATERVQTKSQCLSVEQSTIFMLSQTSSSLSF
UniProt Q9Y6H1, sequence (Q9Y6H1 whole entry, looked up): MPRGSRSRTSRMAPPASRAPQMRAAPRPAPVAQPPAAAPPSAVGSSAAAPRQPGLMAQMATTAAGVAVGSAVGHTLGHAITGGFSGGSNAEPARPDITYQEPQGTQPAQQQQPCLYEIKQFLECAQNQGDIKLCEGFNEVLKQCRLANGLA
UniProt Q86YS7, sequence (Q86YS7 whole entry, looked up): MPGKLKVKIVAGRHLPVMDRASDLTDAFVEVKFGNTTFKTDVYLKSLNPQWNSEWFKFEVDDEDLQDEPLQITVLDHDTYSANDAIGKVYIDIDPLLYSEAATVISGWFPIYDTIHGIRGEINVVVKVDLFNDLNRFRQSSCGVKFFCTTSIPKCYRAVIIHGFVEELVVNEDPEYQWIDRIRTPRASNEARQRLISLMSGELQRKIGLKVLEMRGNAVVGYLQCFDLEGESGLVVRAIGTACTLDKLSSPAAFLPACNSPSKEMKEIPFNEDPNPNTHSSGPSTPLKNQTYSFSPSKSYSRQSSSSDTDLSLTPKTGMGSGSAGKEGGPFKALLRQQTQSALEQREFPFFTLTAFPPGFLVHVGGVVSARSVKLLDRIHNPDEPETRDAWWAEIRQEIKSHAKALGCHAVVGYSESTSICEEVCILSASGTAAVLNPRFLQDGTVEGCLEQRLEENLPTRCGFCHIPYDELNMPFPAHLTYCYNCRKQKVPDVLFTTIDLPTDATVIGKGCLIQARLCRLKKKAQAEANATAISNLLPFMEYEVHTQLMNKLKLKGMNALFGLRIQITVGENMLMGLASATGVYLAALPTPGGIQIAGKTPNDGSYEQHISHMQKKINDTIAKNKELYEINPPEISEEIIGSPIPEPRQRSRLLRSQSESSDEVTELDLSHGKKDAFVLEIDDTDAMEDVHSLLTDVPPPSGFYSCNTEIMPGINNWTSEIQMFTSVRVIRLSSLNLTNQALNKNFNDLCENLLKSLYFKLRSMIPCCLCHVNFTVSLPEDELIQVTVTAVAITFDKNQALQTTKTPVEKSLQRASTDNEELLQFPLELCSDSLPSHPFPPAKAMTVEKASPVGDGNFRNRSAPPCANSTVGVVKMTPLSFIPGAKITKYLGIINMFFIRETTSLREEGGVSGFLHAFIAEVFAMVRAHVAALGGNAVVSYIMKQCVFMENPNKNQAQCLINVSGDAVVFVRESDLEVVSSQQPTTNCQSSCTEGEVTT
UniProt P30307, sequence (P30307 whole entry, looked up): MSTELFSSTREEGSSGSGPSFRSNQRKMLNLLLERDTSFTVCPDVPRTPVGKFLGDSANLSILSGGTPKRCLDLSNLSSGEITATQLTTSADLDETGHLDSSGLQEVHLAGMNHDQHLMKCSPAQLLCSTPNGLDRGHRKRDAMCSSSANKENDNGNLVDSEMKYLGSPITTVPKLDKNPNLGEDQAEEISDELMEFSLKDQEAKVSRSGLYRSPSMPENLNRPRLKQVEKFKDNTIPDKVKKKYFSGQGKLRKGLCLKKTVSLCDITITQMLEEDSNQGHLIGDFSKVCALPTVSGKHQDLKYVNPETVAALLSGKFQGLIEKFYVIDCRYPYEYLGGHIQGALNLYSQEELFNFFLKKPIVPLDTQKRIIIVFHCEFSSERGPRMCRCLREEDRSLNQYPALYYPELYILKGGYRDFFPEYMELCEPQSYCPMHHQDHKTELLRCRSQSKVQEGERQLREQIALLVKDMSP
UniProt Q7L2Z9, sequence (Q7L2Z9 whole entry, looked up): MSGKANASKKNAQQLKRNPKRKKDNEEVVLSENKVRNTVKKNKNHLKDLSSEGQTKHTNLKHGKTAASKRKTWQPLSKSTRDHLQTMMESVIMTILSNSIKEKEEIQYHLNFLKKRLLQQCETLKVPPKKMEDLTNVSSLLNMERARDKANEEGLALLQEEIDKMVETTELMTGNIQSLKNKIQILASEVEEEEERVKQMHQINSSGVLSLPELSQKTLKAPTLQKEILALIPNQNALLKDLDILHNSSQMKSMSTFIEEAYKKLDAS
UniProt Q9H3K6, sequence (Q9H3K6 whole entry, looked up): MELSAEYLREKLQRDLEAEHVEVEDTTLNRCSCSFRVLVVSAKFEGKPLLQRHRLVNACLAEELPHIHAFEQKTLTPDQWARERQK
UniProt Q14004, sequence (Q14004 whole entry, looked up): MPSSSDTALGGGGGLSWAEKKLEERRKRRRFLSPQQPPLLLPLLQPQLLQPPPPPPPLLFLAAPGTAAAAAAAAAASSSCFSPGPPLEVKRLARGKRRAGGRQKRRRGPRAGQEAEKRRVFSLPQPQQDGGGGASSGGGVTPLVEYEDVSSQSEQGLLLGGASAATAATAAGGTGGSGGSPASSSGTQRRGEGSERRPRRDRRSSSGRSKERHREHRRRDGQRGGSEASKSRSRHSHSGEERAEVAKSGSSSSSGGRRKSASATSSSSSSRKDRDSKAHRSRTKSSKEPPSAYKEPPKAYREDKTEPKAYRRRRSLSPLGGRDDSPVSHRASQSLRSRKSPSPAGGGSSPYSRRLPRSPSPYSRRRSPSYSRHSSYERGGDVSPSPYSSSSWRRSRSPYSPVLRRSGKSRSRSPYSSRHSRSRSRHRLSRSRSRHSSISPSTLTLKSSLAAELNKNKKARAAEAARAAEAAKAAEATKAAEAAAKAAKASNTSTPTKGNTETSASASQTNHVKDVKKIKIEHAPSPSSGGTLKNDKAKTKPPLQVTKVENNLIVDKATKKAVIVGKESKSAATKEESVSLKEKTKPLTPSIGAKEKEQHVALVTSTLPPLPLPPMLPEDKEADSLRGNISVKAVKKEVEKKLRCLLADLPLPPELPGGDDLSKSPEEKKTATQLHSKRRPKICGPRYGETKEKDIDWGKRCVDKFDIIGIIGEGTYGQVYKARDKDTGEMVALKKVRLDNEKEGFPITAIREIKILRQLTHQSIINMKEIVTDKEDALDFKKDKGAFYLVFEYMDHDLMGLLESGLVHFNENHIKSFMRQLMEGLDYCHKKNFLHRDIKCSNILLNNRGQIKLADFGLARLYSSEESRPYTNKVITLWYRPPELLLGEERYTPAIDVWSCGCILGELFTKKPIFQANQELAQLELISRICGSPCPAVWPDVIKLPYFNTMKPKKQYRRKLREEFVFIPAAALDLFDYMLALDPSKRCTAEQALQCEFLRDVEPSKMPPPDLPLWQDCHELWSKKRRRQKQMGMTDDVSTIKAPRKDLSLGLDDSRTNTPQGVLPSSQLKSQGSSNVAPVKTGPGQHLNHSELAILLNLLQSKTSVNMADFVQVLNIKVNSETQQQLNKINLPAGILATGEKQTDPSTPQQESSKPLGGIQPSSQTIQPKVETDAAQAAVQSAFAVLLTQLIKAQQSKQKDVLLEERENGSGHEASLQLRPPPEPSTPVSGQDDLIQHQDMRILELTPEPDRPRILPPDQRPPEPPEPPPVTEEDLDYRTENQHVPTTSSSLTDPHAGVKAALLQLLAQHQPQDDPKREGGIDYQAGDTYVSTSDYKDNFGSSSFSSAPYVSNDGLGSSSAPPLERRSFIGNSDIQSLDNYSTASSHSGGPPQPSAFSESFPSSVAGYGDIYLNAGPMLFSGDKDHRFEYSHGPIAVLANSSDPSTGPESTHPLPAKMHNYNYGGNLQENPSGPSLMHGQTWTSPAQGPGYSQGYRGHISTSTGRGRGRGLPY
UniProt Q5BKX5, sequence (Q5BKX5 whole entry, looked up): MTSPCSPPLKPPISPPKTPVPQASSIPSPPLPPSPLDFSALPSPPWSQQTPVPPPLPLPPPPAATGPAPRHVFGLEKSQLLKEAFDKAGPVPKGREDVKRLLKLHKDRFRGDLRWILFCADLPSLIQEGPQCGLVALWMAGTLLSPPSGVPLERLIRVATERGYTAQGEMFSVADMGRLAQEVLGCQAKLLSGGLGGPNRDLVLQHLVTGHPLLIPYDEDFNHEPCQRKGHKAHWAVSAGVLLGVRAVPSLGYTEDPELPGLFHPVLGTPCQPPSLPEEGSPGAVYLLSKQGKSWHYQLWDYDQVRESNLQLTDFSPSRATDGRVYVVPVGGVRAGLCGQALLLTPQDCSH

As for BUB1B isoform 3 (UniProt O60566), the log2 fold change with erlotinib was 0.019; in experiment [1], 0.013; in experiment [2] it was -0.002; in experiment [3] it was -0.026; in [4], 0.01; in [5], 0.021. Moreover, the log2 fold change in [6] was -0.039; in experiment [7] it was -0.031; in experiment [8] it was -0.008; with IRAK-1-4 Inhibitor I, -0.016.

In the case of CDC25C (UniProt P30307), the log2 fold change is 0.007 in the experiment with erlotinib; -0.157 in experiment [1]; -0.061 in [2]; 0.042 in experiment [3]; -0.031 in experiment [4]; 0.026 in [5]. In addition, the log2 fold change was -0.148 in experiment [6], -0.035 in [7], -0.058 in experiment [8] and -0.039 with IRAK-1-4 Inhibitor I.

With BOLA2 (UniProt Q9H3K6), the log2 fold change in the experiment with erlotinib is 0.008; in [1], 0.078; in [2] it was -0.112; in [3], -0.007; in experiment [4], 0.032; in experiment [5], 0.01. Further, the log2 fold change in experiment [6] is 0.039; in experiment [7], 0.034; in experiment [8] it was 0.006; in the experiment with IRAK-1-4 Inhibitor I it was 0.013.

Turning to ATP11A (UniProt P98196), the log2 fold change in the experiment with erlotinib is -0.003; in experiment [1] it was -0.067; in [2], -0.033; in experiment [3] it was -0.011; in experiment [4], -0.022; in experiment [5] it was 0.016. Moreover, the log2 fold change was 0.102 in experiment [6], -0.005 in experiment [7], -0.015 in experiment [8] and 0.087 with IRAK-1-4 Inhibitor I.

Regarding CHD3 isoform 3 (UniProt Q12873), the log2 fold change is 0.003 with erlotinib; -0.022 in experiment [1]; -0.025 in [2]; -0.01 in experiment [3]; 0.003 in experiment [4]; 0.002 in experiment [5]. The log2 fold change was -0.017 in experiment [6], -0.058 in experiment [7], 0.005 in experiment [8] and -0.032 in the experiment with IRAK-1-4 Inhibitor I.

With CARD9 (UniProt Q9H257), the log2 fold change in the experiment with erlotinib is 0.035; in experiment [1], -0.024; in [2], -0.029; in experiment [3] it was -0.02; in experiment [4], -0.024; in experiment [5] it was -0.009. Moreover, the log2 fold change in [6] was 0.033; in [7] it was 0.015; in experiment [8], -0.003; in the experiment with IRAK-1-4 Inhibitor I, 0.017.

As to BMS1 (UniProt Q14692), the log2 fold change was -0.029 with erlotinib; -0.089 in [1]; -0.027 in experiment [2]; 0.028 in experiment [3]; -0.046 in experiment [4]; 0.034 in [5]. Also, the log2 fold change is 0.039 in [6], 0.006 in experiment [7], 0.01 in [8] and -0.01 with IRAK-1-4 Inhibitor I.

Regarding CCDC32 isoform 2 (UniProt Q9BV29), the log2 fold change in the experiment with erlotinib is -0.021; in experiment [1] it was 0.031; in experiment [2], -0.027; in experiment [3], 0; in experiment [4] it was -0.014; in [5], -0.003. The log2 fold change is 0.007 in [6], 0.048 in experiment [7], 0.049 in experiment [8] and 0.057 in the experiment with IRAK-1-4 Inhibitor I.

Take C19orf54 (UniProt Q5BKX5): the log2 fold change with erlotinib was -0.012; in [1], 0.042; in experiment [2], 0.035; in [3], -0.025; in experiment [4], 0.019; in [5] it was -0.004. Besides, the log2 fold change in [6] is 0.022; in [7], -0.012; in experiment [8], -0.012; with IRAK-1-4 Inhibitor I, 0.054.

C2CD5 isoform 3 (UniProt Q86YS7): the log2 fold change with erlotinib was 0.021; in experiment [1], -0.047; in experiment [2], 0.017; in experiment [3], -0.024; in experiment [4], -0.048; in experiment [5], -0.034. Further, the log2 fold change in experiment [6] is -0.046; in [7] it was -0.045; in [8], 0.024; with IRAK-1-4 Inhibitor I, 0.054.

As to CDK13 (UniProt Q14004), the log2 fold change with erlotinib was -0.136; in experiment [1], -0.041; in [2], -0.089; in experiment [3], -0.052; in experiment [4] it was 0.01; in experiment [5], -0.071. Also, the log2 fold change is 0.127 in experiment [6], 0.091 in experiment [7], -0.025 in [8] and -0.044 in the experiment with IRAK-1-4 Inhibitor I.

CHCHD2 (UniProt Q9Y6H1): the log2 fold change is -0.068 with erlotinib; -0.03 in [1]; -0.086 in [2]; 0.033 in [3]; -0.024 in experiment [4]; 0.027 in experiment [5]. The log2 fold change in experiment [6] is 0.092; in experiment [7], 0.009; in experiment [8], 0.057; in the experiment with IRAK-1-4 Inhibitor I, -0.005.

For the target CDC7 (UniProt O00311), the log2 fold change is -0.032 with erlotinib; 0.038 in experiment [1]; 0.038 in experiment [2]; -0.109 in experiment [3]; -0.324 (active) in [4]; -0.006 in experiment [5]. In addition, the log2 fold change in experiment [6] was -0.027; in experiment [7], -0.003; in [8], -0.096; in the experiment with IRAK-1-4 Inhibitor I, 0.032.

CENPQ (UniProt Q7L2Z9): the log2 fold change in the experiment with erlotinib is -0.064; in experiment [1] it was -0.011; in experiment [2], 0.057; in experiment [3] it was 0.098; in experiment [4], 0.078; in [5] it was 0.016. For the same target, the log2 fold change in experiment [6] is 0.033; in experiment [7] it was -0.069; in [8] it was 0.111; with IRAK-1-4 Inhibitor I, -0.012.

Turning to ATP6V0A2 (UniProt Q9Y487), the log2 fold change is 0.026 with erlotinib; 0.027 in [1]; 0.044 in experiment [2]; -0.006 in [3]; 0.035 in experiment [4]; 0.004 in experiment [5]. Further, the log2 fold change was -0.024 in experiment [6], -0.012 in experiment [7], 0 in [8] and 0.042 with IRAK-1-4 Inhibitor I.
